The term AC50 denotes the concentration at which the activity in the assay is half-maximal.

Active and inactive are the calls of the source. The calls were made as follows: active = hit-call score of the fitted dose curve at least 0.9, where 1 is the maximum; inactive = score below 0.9.

Common to all, as to details: mRNA level, 48 h; actives raise or lower the signal
Read-out in test [1]: Bcl-2 (BID) gene, BID (gene 637)
Put plainly: LTEA_HepaRG_BID: Life Technologies and Expression Analysis (LTEA) Assay for Bcl-2 (BID) gene using HepaRG (AID 2283476). The procedure, abridged: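 Duplicate 48 h treatments of HepaRG cells in serum-free induction medium spanned 100 uM downward in half-log steps, 0.5% DMSO. Transcript change quantified by qRT-PCR against three housekeeping genes, fitted up or down versus DMSO.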

Read-out in a further test: Caspase-3 (Homo sapiens) (UniProt P42574)
Nature of the test: LTEA_HepaRG_CASP3: Life Technologies and Expression Analysis (LTEA) Assay for cysteine-aspartic acid protease (CASP3) using HepaRG (AID 2283477). The procedure, abridged: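 Expression of CASP3 was quantified by TaqMan qRT-PCR against three housekeeping genes (ACTB, GAPDH, POLR2A), bidirectionally versus 0.5% DMSO. HepaRG cultures received compounds in duplicate, top 100 uM with half-log steps, for 48 h in serum-free induction medium.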

Read-out in test [2]: Cytochrome P450 (CYP24A1), CYP24A1 (gene 1591)
Nature of the test: LTEA_HepaRG_CYP24A1: Life Technologies and Expression Analysis (LTEA) Assay for Cytochrome P450 (CYP24A1) using HepaRG (AID 2283478). In outline:
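mRNA of CYP24A1 quantified by TaqMan qRT-PCR (ACTB/GAPDH/POLR2A normalization) after 48 h chemical exposure of HepaRG cells, top concentration 100 uM, half-log steps, 0.5% DMSO vehicle, duplicates. Curves fitted bidirectionally against DMSO baseline.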

Read-out in test [3]: Cytochrome P450 (CYP1A2), CYP1A2 (gene 1544)
Put plainly: LTEA_HepaRG_CYP1A2: Life Technologies and Expression Analysis (LTEA) Assay for Cytochrome P450 (CYP1A2) using HepaRG (AID 2283479). In outline:
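CYP1A2 transcript measured by TaqMan qRT-PCR against three housekeeping genes after 48-hour chemical exposure of HepaRG cells. Eight-point half-log series topping at 100 uM in 0.5% DMSO, duplicates; gain or loss fitted relative to vehicle.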

Read-out in test [4]: cysteine-aspartic acid protease (CASP8), CASP8 (gene 841)
Nature of the test: LTEA_HepaRG_CASP8: Life Technologies and Expression Analysis (LTEA) Assay for cysteine-aspartic acid protease (CASP8) using HepaRG (AID 2283480). In outline:
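CASP8 transcript measured by TaqMan qRT-PCR with ACTB/GAPDH/POLR2A normalization, after 48 h chemical exposure of HepaRG cells in serum-free induction medium. Eight concentrations, top 100 uM, half-log steps, 0.5% DMSO vehicle; fits in both directions versus DMSO.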

Read-out in test [5]: Cytochrome P450 (CYP2B6), CYP2B6 (gene 1555)
Put plainly: LTEA_HepaRG_CYP2B6: Life Technologies and Expression Analysis (LTEA) Assay for Cytochrome P450 (CYP2B6) using HepaRG (AID 2283481). The procedure, abridged: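 CYP2B6 transcript level quantified by qRT-PCR against three housekeeping genes, fitted bidirectionally relative to DMSO. HepaRG cultures received chemicals for 48 h, 8-point half-log series from 100 uM in 0.5% DMSO, duplicate wells, serum-free induction medium.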

Read-out in test [6]: Cytochrome P450 2C19 (Homo sapiens) (UniProt P33261)
Nature of the test: LTEA_HepaRG_CYP2C19: Life Technologies and Expression Analysis (LTEA) Assay for CYP2C19 using HepaRG (AID 2283482). The procedure, abridged: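 CYP2C19 transcript levels by qRT-PCR, normalized to three housekeeping genes, in HepaRG cells after 48 h chemical exposure. Eight-point half-log series topping at 100 uM, 0.5% DMSO vehicle. Increases and decreases both fitted against DMSO.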

Read-out in the next test: CYP2C8 (gene 1558)
Nature of the test: LTEA_HepaRG_CYP2C8: Life Technologies and Expression Analysis (LTEA) Assay for CYP2C8 using HepaRG (AID 2283483). In outline: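 CYP2C8 expression measured by TaqMan qRT-PCR and normalized to three housekeeping genes. HepaRG cultures were treated for 48 h with an eight-point half-log series topping at 100 uM, vehicle 0.5% DMSO, duplicates; fitted both directions against DMSO.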

Read-out in another test: CYP2C9 (gene 1559)
Nature of the test: LTEA_HepaRG_CYP2C9: Life Technologies and Expression Analysis (LTEA) Assay for CYP2C9 using HepaRG (AID 2283484). The procedure, abridged: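 CYP2C9 transcript level, quantified by TaqMan qRT-PCR against three housekeeping genes, was fitted bidirectionally relative to 0.5% DMSO. HepaRG cultures were treated 48 h, in duplicate, at eight half-log concentrations topping at 100 uM.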

Read-out in a further test: CYP2E1 (gene 1571)
Put plainly: LTEA_HepaRG_CYP2E1: Life Technologies and Expression Analysis (LTEA) Assay for CYP2E1 using HepaRG (AID 2283485). The procedure, abridged:
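CYP2E1 transcript measured by Fluidigm qRT-PCR against three housekeeping genes in human HepaRG cells treated 48 h (top 100 uM, half-log steps, 0.5% DMSO vehicle). Gain or loss fitted relative to DMSO baseline.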

Read-out in a further test: CYP4A11 (gene 1579)
Nature of the test: LTEA_HepaRG_CYP4A11: Life Technologies and Expression Analysis (LTEA) Assay for CYP4A11 using HepaRG (AID 2283486). In outline: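 Readout is CYP4A11 transcript level by qRT-PCR, normalized to three housekeeping genes and fitted bidirectionally against 0.5% DMSO. Human HepaRG cells were treated 48 h, in duplicate, with an 8-point half-log series topping at 100 uM.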

Read-out in test [7]: Cytochrome P450 3A4 (Homo sapiens) (UniProt P08684)
Put plainly: LTEA_HepaRG_CYP3A4: Life Technologies and Expression Analysis (LTEA) Assay for CYP3A4 using HepaRG (AID 2283487). In outline:
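HepaRG, 48 h exposure, 8-pt CRC from 100 uM (half-log), 0.5% DMSO, duplicates; serum-free induction medium. Readout: CYP3A4 mRNA, qRT-PCR, ACTB/GAPDH/POLR2A normalization. Bidirectional fit vs DMSO.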

Read-out in test [8]: Pro-epidermal growth factor (Homo sapiens) (UniProt P01133)
Nature of the test: LTEA_HepaRG_EGF: Life Technologies and Expression Analysis (LTEA) Assay for Epidermal growth factor (EGF) using HepaRG (AID 2283489). The procedure, abridged: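 EGF transcript measured by Fluidigm TaqMan qRT-PCR with three housekeeping genes for normalization, 48 h after dosing HepaRG cultures in duplicate (top 100 uM, half-log steps, 0.5% DMSO vehicle). Gain or loss relative to DMSO fitted.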

Read-out in test [9]: Early growth response protein 1 (EGR1) transcription factor, EGR1 (gene 1958)
Nature of the test: LTEA_HepaRG_EGR1: Life Technologies and Expression Analysis (LTEA) Assay for Early growth response protein 1 (EGR1) transcription factor using HepaRG (AID 2283490). In outline: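 EGR1 transcript levels quantified by qRT-PCR (Fluidigm arrays) against three housekeeping genes after 48 h chemical exposure of HepaRG cells. Eight-point half-log series topping at 100 uM, 0.5% DMSO vehicle, analyzed for gain or loss.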

Read-out in test [10]: Ezrin (EZR), EZR (gene 7430)
Put plainly: LTEA_HepaRG_EZR: Life Technologies and Expression Analysis (LTEA) Assay for Ezrin (EZR) using HepaRG (AID 2283491). In outline:
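Read-out is EZR transcript level by qRT-PCR, normalized to three housekeeping genes and fitted bidirectionally against the DMSO control. Human HepaRG cells received test chemicals for 48 h at eight half-log concentrations up to 100 uM in 0.5% DMSO.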

Read-out in test [11]: Cytochrome P450 3A7 (Homo sapiens) (UniProt P24462)
Nature of the test: LTEA_HepaRG_CYP3A7: Life Technologies and Expression Analysis (LTEA) Assay for CYP3A7 using HepaRG (AID 2283492). In outline:
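CYP3A7 transcript measured by qRT-PCR (ACTB, GAPDH, POLR2A normalization) after 48 h chemical exposure of HepaRG cells in duplicate. Eight half-log concentrations, maximum 100 uM, 0.5% DMSO vehicle; bidirectional curve fitting against DMSO baseline.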

Read-out in another test: CYP3A5 (gene 1577)
Put plainly: LTEA_HepaRG_CYP3A5: Life Technologies and Expression Analysis (LTEA) Assay for CYP3A5 using HepaRG (AID 2283493). The procedure, abridged: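 mRNA levels were quantified by qRT-PCR on Fluidigm arrays and normalized to three housekeeping genes. Differentiated HepaRG cells received 48 h exposure (top 100 uM, half-log steps, 0.5% DMSO vehicle, duplicate); bidirectional fitting versus DMSO.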

Read-out in test [12]: Fatty Acid-Binding Protein 1 (FABP1), FABP1 (gene 2168)
Put plainly: LTEA_HepaRG_FABP1: Life Technologies and Expression Analysis (LTEA) Assay for Fatty Acid-Binding Protein 1 (FABP1) using HepaRG (AID 2283494). The procedure, abridged:
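FABP1 expression by TaqMan qRT-PCR, normalised to three housekeeping genes, in HepaRG cells after 48 h chemical treatment. Eight-point half-log series topping at 100 uM in 0.5% DMSO, duplicates; gain or loss fitted relative to vehicle.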

Read-out in test [13]: Cytochrome P450 4A22 (Homo sapiens) (UniProt Q5TCH4)
Nature of the test: LTEA_HepaRG_CYP4A22: Life Technologies and Expression Analysis (LTEA) Assay for Cytochrome P450 4A22 (CYP4A22) using HepaRG (AID 2283495). In outline:
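Gene expression measured by qRT-PCR against three housekeeping genes (ACTB, GAPDH, POLR2A), with gain or loss fitted relative to 0.5% DMSO vehicle. HepaRG cultures received 48 h chemical treatment, top concentration 100 uM, half-log steps, duplicate wells.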

Chain of Cytochrome P450 2C19 (Homo sapiens) (P33261 whole entry, looked up): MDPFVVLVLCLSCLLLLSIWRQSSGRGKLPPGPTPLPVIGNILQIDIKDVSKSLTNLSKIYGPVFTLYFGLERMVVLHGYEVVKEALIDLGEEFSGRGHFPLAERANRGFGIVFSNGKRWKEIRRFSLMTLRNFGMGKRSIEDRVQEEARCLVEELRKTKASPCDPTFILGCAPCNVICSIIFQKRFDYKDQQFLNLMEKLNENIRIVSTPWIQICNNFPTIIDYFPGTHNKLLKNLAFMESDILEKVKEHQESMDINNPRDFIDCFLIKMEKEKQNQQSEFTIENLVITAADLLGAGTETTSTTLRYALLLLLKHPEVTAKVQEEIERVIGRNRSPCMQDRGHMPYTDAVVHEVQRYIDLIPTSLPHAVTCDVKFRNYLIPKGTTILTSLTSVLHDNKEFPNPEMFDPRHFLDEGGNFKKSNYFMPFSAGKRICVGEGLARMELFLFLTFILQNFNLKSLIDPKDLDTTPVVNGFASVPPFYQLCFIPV
Chain of Cytochrome P450 3A7 (Homo sapiens) (P24462 whole entry, looked up): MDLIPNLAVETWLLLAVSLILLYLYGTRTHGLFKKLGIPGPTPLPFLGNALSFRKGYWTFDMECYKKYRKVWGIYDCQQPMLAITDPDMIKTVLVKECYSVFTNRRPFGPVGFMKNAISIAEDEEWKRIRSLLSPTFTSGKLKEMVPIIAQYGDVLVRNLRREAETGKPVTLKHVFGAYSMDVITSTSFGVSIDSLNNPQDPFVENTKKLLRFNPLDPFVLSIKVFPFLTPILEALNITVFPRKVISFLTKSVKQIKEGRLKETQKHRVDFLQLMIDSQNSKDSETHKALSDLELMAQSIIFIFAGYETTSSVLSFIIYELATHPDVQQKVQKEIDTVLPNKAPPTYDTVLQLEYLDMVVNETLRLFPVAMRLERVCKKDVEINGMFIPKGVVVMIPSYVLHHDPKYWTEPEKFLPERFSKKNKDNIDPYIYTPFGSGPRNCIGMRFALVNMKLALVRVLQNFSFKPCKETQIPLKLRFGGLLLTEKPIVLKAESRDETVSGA
Chain of Caspase-3 (Homo sapiens) (P42574 whole entry, looked up): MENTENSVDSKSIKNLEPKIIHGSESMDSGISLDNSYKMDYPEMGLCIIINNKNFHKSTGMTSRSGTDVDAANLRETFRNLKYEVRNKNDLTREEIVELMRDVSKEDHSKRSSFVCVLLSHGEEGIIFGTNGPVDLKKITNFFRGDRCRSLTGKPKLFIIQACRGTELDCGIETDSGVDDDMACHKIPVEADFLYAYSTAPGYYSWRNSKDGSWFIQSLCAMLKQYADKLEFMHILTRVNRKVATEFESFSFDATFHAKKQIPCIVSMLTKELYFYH
Chain of Cytochrome P450 3A4 (Homo sapiens) (P08684 whole entry, looked up): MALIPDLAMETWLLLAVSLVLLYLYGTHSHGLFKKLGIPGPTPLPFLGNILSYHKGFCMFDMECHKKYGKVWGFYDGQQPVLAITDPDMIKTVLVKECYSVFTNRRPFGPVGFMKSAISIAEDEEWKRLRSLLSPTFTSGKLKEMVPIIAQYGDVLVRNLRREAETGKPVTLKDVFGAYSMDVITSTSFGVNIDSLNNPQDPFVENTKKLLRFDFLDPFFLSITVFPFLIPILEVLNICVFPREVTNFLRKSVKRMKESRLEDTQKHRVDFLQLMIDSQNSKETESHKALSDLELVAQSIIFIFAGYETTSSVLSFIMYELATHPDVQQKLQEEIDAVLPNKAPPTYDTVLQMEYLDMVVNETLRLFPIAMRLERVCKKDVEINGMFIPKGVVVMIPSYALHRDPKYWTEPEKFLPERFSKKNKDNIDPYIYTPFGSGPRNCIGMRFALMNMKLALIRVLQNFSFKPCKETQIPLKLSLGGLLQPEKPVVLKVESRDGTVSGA

Regarding `O=C(O)c1cccc(N(Cc2cccnc2)c2ccc(OC(F)F)c(OC(F)F)c2)c1`, the outcome (in test [1]; with Caspase-3 (Homo sapiens); in [3]; in [4]; in [5]; in test [6]) was inactive. Besides, the compound was called inactive (with CYP2C8 (gene 1558); in the test with CYP2C9 (gene 1559); with CYP4A11 (gene 1579); in test [8]; in [10]; in test [11]). The compound was classed as inactive (with CYP3A5 (gene 1577); in test [13]). The half-maximal activity concentration (AC50) in test [2] is 0.00316 µM (active); with CYP2E1 (gene 1571), 5.18 µM (active); in [7], 43.5 µM (active); in test [9], 50 µM (active); in test [12], 87 µM (active).
As for `CCCCCCc1ccc(O)cc1O`, the outcome (in test [1]; with Caspase-3 (Homo sapiens); in test [2]; in test [3]; in test [4]; in [5]) was inactive. Further, the compound was called inactive (in test [6]; with CYP2C8 (gene 1558); with CYP2C9 (gene 1559); with CYP2E1 (gene 1571); with CYP4A11 (gene 1579); in test [7]). For the same compound, the call (in test [8]; in test [9]; in test [10]; in test [11]; in the test with CYP3A5 (gene 1577); in [12]) was inactive. Moreover, the compound was called inactive in test [13].
Take `CC/C(=C\C(=N/O)C(N)=O)C(C)[N+](=O)[O-]` (stereo not given): the call (in test [1]; in the test with Caspase-3 (Homo sapiens); in [2]; in [4]; in [5]; in [6]) was inactive. Also, the outcome (in the test with CYP2C8 (gene 1558); in the test with CYP2C9 (gene 1559); in the test with CYP2E1 (gene 1571); in the test with CYP4A11 (gene 1579); in test [7]; in [8]) was inactive. Also, the result (in [9]; in test [10]; in [11]; in the test with CYP3A5 (gene 1577); in test [12]; in test [13]) was inactive. Further, in [3], the AC50 is 26.5 µM (active).
Take `CCOC(=O)CC(CC(=O)OCC)(OC(C)=O)C(=O)OCC`: the compound was called inactive (in [1]; with Caspase-3 (Homo sapiens); in test [2]; in test [4]; in test [5]; in test [6]). Moreover, the compound was called inactive (with CYP2C8 (gene 1558); with CYP2C9 (gene 1559); with CYP2E1 (gene 1571); with CYP4A11 (gene 1579); in test [7]; in test [8]). Moreover, the outcome (in test [9]; in test [10]; in [11]; in the test with CYP3A5 (gene 1577); in [12]; in [13]) was inactive. The AC50 in test [3] is 20.5 µM (active).
Regarding `CC1=CC(=O)CC(C)(C)C1`, the call (in test [1]; with Caspase-3 (Homo sapiens); in test [2]; in [3]; in test [4]; in [5]) was inactive. The outcome (in [6]; with CYP2C8 (gene 1558); with CYP2C9 (gene 1559); with CYP2E1 (gene 1571); with CYP4A11 (gene 1579); in test [7]) was inactive. In addition, the result (in test [8]; in [9]; in test [10]; in [11]; with CYP3A5 (gene 1577); in [12]) was inactive. In [13], the compound was called inactive.

(Values after PubChem BioAssay (EPA / NIEHS).)
